PubChem BioAssay
For some assays here: Entries with a potency or affinity are not part of this list. Calls of active or inactive are those of the source. Unless noted, how the calls were made is not given here.

Columns and labels:
[1] = antimalarial activity against Dd2 strain (AID 2302;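 active means growth inhibition above 50% at the single 2 µM test dose, taken to imply half-maximal potency below 2 µM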;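 further: 0% = DMSO untreated growth and 100% = chloroquine plus artemisinin killed control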); conditions: P. falciparum Dd2 in RBCs, LDH growth readout, 72 h; at 2 µM; stronger effect = higher value
[2] = human hepatoma cell viability loss – ATP luminescence, cytotoxicity control for P. falciparum antimalarial project, primary screen (AID 2303;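 active means inhibition above 50%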;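 further: 0% = DMSO wells and 100% = digitonin-killed cells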); conditions: HepG2 viability, 24-48 h, at 10 µM, stronger effect = higher value
[3] = biological target: L-lactate dehydrogenase (Plasmodium falciparum (isolate CDC / Honduras)) (UniProt Q27743); assay: PfLDH activity inhibition – cell lysate, 3D7 strain, counter-screen for P. falciparum growth inhibition project (AID 2304);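 further: 0% = vehicle and 100% = reference inhibitor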; conditions: P. falciparum 3D7 crude extract, LDH APAD/NBT absorbance; at 2 µM; stronger effect = higher value
Chain of L-lactate dehydrogenase (Plasmodium falciparum (isolate CDC / Honduras)) (Q27743 whole entry, looked up): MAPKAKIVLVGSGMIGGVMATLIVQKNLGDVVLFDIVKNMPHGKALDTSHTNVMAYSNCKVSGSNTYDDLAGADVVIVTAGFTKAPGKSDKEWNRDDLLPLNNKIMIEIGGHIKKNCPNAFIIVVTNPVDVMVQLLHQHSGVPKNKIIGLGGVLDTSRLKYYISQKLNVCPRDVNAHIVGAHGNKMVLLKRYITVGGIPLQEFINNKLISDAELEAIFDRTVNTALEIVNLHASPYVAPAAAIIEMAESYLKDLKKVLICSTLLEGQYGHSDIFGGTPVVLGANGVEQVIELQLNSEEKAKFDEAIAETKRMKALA

[4] = inhibition of 3D7 malaria parasite growth – strain 3D7 (AID 2306);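 further: 0% = DMSO wells and 100% = chloroquine plus artemisinin control wells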; conditions: P. falciparum 3D7 erythrocytic growth, LDH absorbance, 72 h; at 2 µM; stronger effect = higher value
[5] = biological target: Calcium-dependent protein kinase 1 (Plasmodium falciparum (isolate 3D7)) (UniProt P62344); assay: PfCDPK1 kinase inhibitors, biochemical, TCAMS library (AID 1159585; cut-off not given, nearly all actives have IC50 up to about 0.98 µM;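 further: inhibitors leave more ATP so luminescence rises with inhibition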); conditions: recombinant PfCDPK1, Kinase-Glo ATP depletion luminescence
Chain of Calcium-dependent protein kinase 1 (Plasmodium falciparum (isolate 3D7)) (P62344 whole entry, looked up): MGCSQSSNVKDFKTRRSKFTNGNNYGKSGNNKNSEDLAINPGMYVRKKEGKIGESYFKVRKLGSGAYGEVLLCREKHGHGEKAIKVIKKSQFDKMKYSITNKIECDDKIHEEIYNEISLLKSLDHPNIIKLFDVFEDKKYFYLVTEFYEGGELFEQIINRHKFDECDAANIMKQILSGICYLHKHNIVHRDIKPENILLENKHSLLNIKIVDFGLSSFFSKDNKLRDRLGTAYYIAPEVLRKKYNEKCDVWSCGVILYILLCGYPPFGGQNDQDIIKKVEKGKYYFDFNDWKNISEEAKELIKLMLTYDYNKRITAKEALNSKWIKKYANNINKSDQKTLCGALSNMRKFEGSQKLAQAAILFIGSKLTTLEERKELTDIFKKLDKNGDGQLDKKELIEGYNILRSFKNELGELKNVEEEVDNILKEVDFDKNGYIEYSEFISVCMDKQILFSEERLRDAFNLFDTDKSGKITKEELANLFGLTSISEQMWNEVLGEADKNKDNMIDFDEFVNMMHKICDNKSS

[6] = biological target: Plasmodium falciparum protein kinase 6 (PK6, PF3D7_1337100) (UniProt Q8IDW1); assay: PfPK6 kinase inhibitors, biochemical, TCAMS library (AID 1159586); conditions: recombinant PfPK6, Kinase-Glo ATP depletion luminescence
Chain of Plasmodium falciparum protein kinase 6 (PK6, PF3D7_1337100) (Q8IDW1 1-305): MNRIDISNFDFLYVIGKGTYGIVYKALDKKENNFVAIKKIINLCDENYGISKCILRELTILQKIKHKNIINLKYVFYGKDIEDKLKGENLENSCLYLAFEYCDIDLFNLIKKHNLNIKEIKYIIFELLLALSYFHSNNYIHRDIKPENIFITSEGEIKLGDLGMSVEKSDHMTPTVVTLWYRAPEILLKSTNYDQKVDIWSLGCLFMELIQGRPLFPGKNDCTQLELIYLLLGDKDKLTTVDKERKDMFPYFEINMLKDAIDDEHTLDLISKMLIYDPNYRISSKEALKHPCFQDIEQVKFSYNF

[7] = biological target: Protein kinase 7 (PK7), Plasmodium falciparum 3D7 (PF3D7_0213400) (UniProt Q7YTF7); assay: inhibition of Plasmodium PK7 catalytic activity – biochemical, TCAMS antimalarial set, Kinase-Glo luminescence (AID 1159587); conditions: recombinant PfPK7, Kinase-Glo ATP depletion luminescence
Chain of Protein kinase 7 (PK7), Plasmodium falciparum 3D7 (PF3D7_0213400) (Q7YTF7 1-343): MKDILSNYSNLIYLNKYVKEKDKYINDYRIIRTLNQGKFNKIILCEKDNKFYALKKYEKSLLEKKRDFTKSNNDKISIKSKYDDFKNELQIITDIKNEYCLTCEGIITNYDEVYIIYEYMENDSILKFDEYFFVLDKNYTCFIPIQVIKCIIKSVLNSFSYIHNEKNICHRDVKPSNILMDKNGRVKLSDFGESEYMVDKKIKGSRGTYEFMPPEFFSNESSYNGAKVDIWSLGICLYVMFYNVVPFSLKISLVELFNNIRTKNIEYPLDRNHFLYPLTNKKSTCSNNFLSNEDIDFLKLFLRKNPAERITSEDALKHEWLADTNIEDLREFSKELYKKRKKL

[8] = biological target: Calcium-dependent protein kinase 4 (Plasmodium falciparum (isolate 3D7)) (UniProt Q8IBS5); assay: PfCDPK4 kinase inhibitors, biochemical, TCAMS library (AID 1159588; cut-off not given, nearly all actives have IC50 up to about 0.91 µM); conditions: recombinant PfCDPK4, Kinase-Glo ATP depletion luminescence
Chain of Calcium-dependent protein kinase 4 (Plasmodium falciparum (isolate 3D7)) (Q8IBS5 whole entry, looked up): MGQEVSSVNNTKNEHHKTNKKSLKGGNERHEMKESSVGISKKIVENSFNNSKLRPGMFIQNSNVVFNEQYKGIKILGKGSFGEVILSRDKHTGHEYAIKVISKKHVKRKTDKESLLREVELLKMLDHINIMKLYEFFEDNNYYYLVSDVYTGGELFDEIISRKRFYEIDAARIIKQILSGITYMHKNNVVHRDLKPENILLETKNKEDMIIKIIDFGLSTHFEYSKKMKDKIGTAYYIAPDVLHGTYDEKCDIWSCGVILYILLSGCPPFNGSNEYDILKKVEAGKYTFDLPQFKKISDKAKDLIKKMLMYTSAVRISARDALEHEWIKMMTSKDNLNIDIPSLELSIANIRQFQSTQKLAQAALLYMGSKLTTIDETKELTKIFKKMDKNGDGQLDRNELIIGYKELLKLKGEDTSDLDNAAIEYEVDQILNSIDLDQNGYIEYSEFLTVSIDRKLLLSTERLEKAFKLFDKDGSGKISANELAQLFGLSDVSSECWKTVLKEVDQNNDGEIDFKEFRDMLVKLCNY

CCc1c(CCNCCCC(C)CCNCCc2ccc(OC)c(OC)c2CC)ccc(OC)c1OC (stereo not given)
active: inhibition [2] 99% | growth inhibition [4] 100%
inactive: growth inhibition [1] 27% | inhibition [3] 1% | outcome [5] | outcome [6] | outcome [7] | outcome [8]

Clc1ccc(Nc2nc(NCc3ccccc3)nc(N/N=C/c3ccccn3)n2)cc1
active: growth inhibition [1] 91% | growth inhibition [4] 99%
inactive: inhibition [2] 41% | inhibition [3] 3% | outcome [5] | outcome [6] | outcome [7] | outcome [8]

Cc1cc(-c2cccc(CNC3CCCC3)c2)ccc1S(=O)(=O)NCCN1CCCC1
active: growth inhibition [4] 81%
inactive: growth inhibition [1] 7% | inhibition [2] 38% | inhibition [3] 2% | outcome [5] | outcome [6] | outcome [7] | outcome [8]

O=c1cc(NCCCNCc2cc3ccc(Br)cc3s2)[nH]c2ccccc12
inactive: growth inhibition [1] 8% | inhibition [2] 18% | inhibition [3] -2% | outcome [5] | outcome [6] | outcome [7] | outcome [8]
active: growth inhibition [4] 92%

Cc1nc2ccc(/C=C/C(=O)NC3CCC(CCN4CCc5ccc(C#N)cc5CC4)CC3)cc2[nH]1 (stereo not given)
inactive: growth inhibition [1] 21% | inhibition [2] 7% | inhibition [3] -2% | outcome [5] | outcome [6] | outcome [7] | outcome [8]
active: growth inhibition [4] 88%

CCC(CO)NCC(O)Cn1c2ccc(Cl)cc2c2cc(Cl)ccc21 (stereo not given)
inactive: inhibition [2] 11% | inhibition [3] -2% | outcome [5] | outcome [6] | outcome [7] | outcome [8]
active: growth inhibition [1] 88% | growth inhibition [4] 96%

CN1CCC(C(=O)N(Cc2ccc(-c3ccc(CNCCc4ccc(S(C)(=O)=O)cc4)cn3)cc2)Cc2ccc3c(c2)OCO3)CC1
inactive: inhibition [2] 16% | inhibition [3] -3% | outcome [5] | outcome [6] | outcome [7] | outcome [8]
active: growth inhibition [1] 51% | growth inhibition [4] 91%

O=C(Nc1ccc(Br)c(Cl)c1)c1cc([N+](=O)[O-])cc2cn[nH]c12
inactive: inhibition [2] 49% | inhibition [3] -1% | outcome [5] | outcome [6] | outcome [7] | outcome [8]
active: growth inhibition [1] 63% | growth inhibition [4] 99%

CC(C)CC(NC(=O)c1ccc(F)cc1)C(=O)N[C@H](/C=N/N1CCNC1=O)CC(C)C (stereo not given in full)
active: growth inhibition [1] 84% | growth inhibition [4] 89%
inactive: inhibition [2] -5% | inhibition [3] -4% | outcome [5] | outcome [6] | outcome [7] | outcome [8]

CN(Cc1cccc(F)c1)C1CCCN(c2cc(NC(=O)c3ccccc3)ccn2)C1 (stereo not given)
inactive: inhibition [2] 3% | inhibition [3] -3% | outcome [5] | outcome [6] | outcome [7] | outcome [8]
active: growth inhibition [1] 50% | growth inhibition [4] 93%

NCCCNc1nccc(N2CCc3ncnc(Nc4ccc(OCc5cccc(F)c5)c(Cl)c4)c3C2)n1
active: growth inhibition [1] 93% | growth inhibition [4] 98%
inactive: inhibition [2] 18% | inhibition [3] 0% | outcome [5] | outcome [6] | outcome [7] | outcome [8]

Fc1ccc2nc(-c3ccc(-c4cccc(CN5CCN(CCN6CCOCC6)CC5)c4)cc3)[nH]c2c1
inactive: inhibition [2] 35% | inhibition [3] 4% | outcome [5] | outcome [6] | outcome [7] | outcome [8]
active: growth inhibition [1] 100% | growth inhibition [4] 101%

CS(=O)(=O)NCCCNCc1cccc(-c2csc(-c3nc4ccccc4[nH]3)c2)c1
active: growth inhibition [4] 95%
inactive: growth inhibition [1] 9% | inhibition [2] 23% | inhibition [3] 8% | outcome [5] | outcome [6] | outcome [7] | outcome [8]

CN1CCN(c2cc(NC(=O)Nc3cccc(Cl)c3Cl)ccc2Cl)CC1
active: growth inhibition [4] 102%
inactive: growth inhibition [1] 21% | inhibition [2] 2% | inhibition [3] 2% | outcome [5] | outcome [6] | outcome [7] | outcome [8]

COc1c(C2CCN(CCCCNC(=O)c3ccc(-c4ccc(Cl)cc4)c(O)c3)CC2)ccc2c1CCCC2
active: growth inhibition [1] 99% | inhibition [2] 91% | growth inhibition [4] 102%
inactive: inhibition [3] -5% | outcome [5] | outcome [6] | outcome [7] | outcome [8]

Oc1ccc(CCNc2nc(N/N=C/C=C/c3ccc(Cl)cc3)nc(N3CCNCC3)n2)cc1
active: growth inhibition [1] 52% | growth inhibition [4] 98%
inactive: inhibition [2] 17% | inhibition [3] 2% | outcome [5] | outcome [6] | outcome [7] | outcome [8]

CCCCOC(=O)C1=C(C)NC2=C(C(=O)CC(c3ccc(OC)c(OC)c3)C2)C1c1ccc(O)cc1 (stereo not given)
active: growth inhibition [1] 75% | growth inhibition [4] 90%
inactive: inhibition [2] -6% | inhibition [3] 2% | outcome [5] | outcome [6] | outcome [7] | outcome [8]

Cc1cccc2c(C(=O)NC3CCN(Cc4ccccc4)CC3)cc(-c3cccnc3)nc12
active: growth inhibition [4] 81%
inactive: growth inhibition [1] 10% | inhibition [2] 12% | inhibition [3] -2% | outcome [5] | outcome [6] | outcome [7] | outcome [8]

C=C[C@H]1CN(CCCCCCC)CC[C@H]1CC(=O)Nc1cnnc2ccc(OC)cc12
active: growth inhibition [1] 100% | growth inhibition [4] 101%
inactive: inhibition [2] 12% | inhibition [3] 3% | outcome [5] | outcome [6] | outcome [7] | outcome [8]

CCCc1cc(Cc2cnc(N)nc2N)cc(OCCCCCC(=O)O)c1OC
active: growth inhibition [4] 95%
inactive: growth inhibition [1] 2% | inhibition [2] 8% | inhibition [3] 4% | outcome [5] | outcome [6] | outcome [7] | outcome [8]

O=C(Nc1cccc(-c2ccc(-c3nc4ccc(F)cc4[nH]3)cc2)c1)Nc1ccc(Cl)c(Cl)c1
inactive: growth inhibition [1] 49% | inhibition [3] 3% | outcome [5] | outcome [6] | outcome [7] | outcome [8]
active: inhibition [2] 79% | growth inhibition [4] 100%

CCCCCCOc1ccc(C(N)=NCc2ccccc2)c2c1CCCC2
active: inhibition [2] 62% | growth inhibition [4] 96%
inactive: growth inhibition [1] 35% | inhibition [3] -3% | outcome [5] | outcome [6] | outcome [7] | outcome [8]

CCCCNCc1ccc(-c2nc(CN(Cc3ccc(Cl)c(Cl)c3)S(=O)(=O)c3ccc(NC(C)=O)cc3)cs2)cc1
inactive: growth inhibition [1] 20% | inhibition [2] 30% | inhibition [3] 5% | outcome [5] | outcome [6] | outcome [7] | outcome [8]
active: growth inhibition [4] 96%

Cc1cccnc1Nc1nc(-c2ccccn2)cs1
inactive: inhibition [3] -1% | outcome [5] | outcome [6] | outcome [7] | outcome [8]
active: growth inhibition [1] 99% | inhibition [2] 60% | growth inhibition [4] 96%

COc1ccc(-c2nc3c4cc(I)ccc4c4ccccc4c3[nH]2)cc1
inactive: growth inhibition [1] 16% | inhibition [2] 4% | inhibition [3] -3% | outcome [5] | outcome [6] | outcome [7] | outcome [8]
active: growth inhibition [4] 96%

Cc1ccc2nc(/C=C/c3cccc4cc[nH]c34)[nH]c2c1
inactive: inhibition [2] 9% | inhibition [3] -3% | outcome [5] | outcome [6] | outcome [7] | outcome [8]
active: growth inhibition [1] 92% | growth inhibition [4] 100%

COc1ccc2ncc(Cl)c(N3CCC(CCNCc4ccc5c(n4)NC(=O)CS5)CC3)c2c1
inactive: inhibition [2] 33% | inhibition [3] 0% | outcome [5] | outcome [6] | outcome [7] | outcome [8]
active: growth inhibition [1] 82% | growth inhibition [4] 89%

O=C(C1COc2ccccc2O1)N(CCCn1ccnc1)Cc1csc(-c2ccc(CNCc3ccccc3)cc2)n1 (stereo not given)
active: growth inhibition [4] 100%
inactive: growth inhibition [1] 18% | inhibition [2] 15% | inhibition [3] -1% | outcome [5] | outcome [6] | outcome [7] | outcome [8]

C=CCC1OC(=O)c2cc(OC)cc(OC)c21 (stereo not given)
inactive: inhibition [3] 2% | outcome [5] | outcome [6] | outcome [7] | outcome [8]
active: growth inhibition [1] 100% | inhibition [2] 100% | growth inhibition [4] 95%

Cc1nnc(-c2ccc3ccccc3c2)c2cn(-c3cccc([N+](=O)[O-])c3)nc12
active: growth inhibition [1] 67% | growth inhibition [4] 91%
inactive: inhibition [2] 29% | inhibition [3] 3% | outcome [5] | outcome [6] | outcome [7] | outcome [8]

O=C(NCCCCN1CCC(c2ccc3c(c2OC(=O)c2ccc(NC(=O)c4ccc(Cl)cc4)cc2)CCCC3)CC1)c1ccc(NC(=O)c2ccc(Cl)cc2)cc1
inactive: inhibition [3] -2% | outcome [5] | outcome [6] | outcome [7] | outcome [8]
active: growth inhibition [1] 99% | inhibition [2] 62% | growth inhibition [4] 101%

CN1CCN(S(=O)(=O)c2cccc(Nc3nccc(N(C)c4ccc5c(c4)nc(NC(=O)c4cccs4)n5C)n3)c2)CC1
inactive: inhibition [2] 25% | inhibition [3] -6% | outcome [5] | outcome [6] | outcome [7] | outcome [8]
active: growth inhibition [1] 59% | growth inhibition [4] 99%

CCNc1cc(C(=O)N[C@@H](Cc2ccccc2)[C@H](O)CNC2C3CC4CC(C3)CC2C4)cc(N2CCCCS2(=O)=O)c1 (stereo not given in full)
active: growth inhibition [1] 96% | growth inhibition [4] 97%
inactive: inhibition [2] -2% | inhibition [3] 6% | outcome [5] | outcome [6] | outcome [7] | outcome [8]

O=C(Nc1ccc2c(c1)CCCN2S(=O)(=O)c1cccs1)c1cc([N+](=O)[O-])ccc1Cl
inactive: inhibition [2] 29% | inhibition [3] 3% | outcome [5] | outcome [6] | outcome [7] | outcome [8]
active: growth inhibition [1] 95% | growth inhibition [4] 93%

CCNc1cc(C)nc(Nc2ccc(NC(=O)c3cccs3)cc2)n1
active: growth inhibition [1] 50% | growth inhibition [4] 101%
inactive: inhibition [2] 21% | inhibition [3] 0% | outcome [5] | outcome [6] | outcome [7] | outcome [8]

N#CC1(c2ccccc2)CCN(c2nc(NCCCN3CCCC3=O)nc(N3CCCC4CCCCC43)n2)CC1 (stereo not given)
inactive: inhibition [2] -2% | inhibition [3] 3% | outcome [5] | outcome [6] | outcome [7] | outcome [8]
active: growth inhibition [1] 92% | growth inhibition [4] 95%

Cc1cc(N[C@@H](Cc2ccccc2)C(=O)NC2CCCC2)nc(Nc2ccccc2)n1
active: growth inhibition [1] 82% | growth inhibition [4] 100%
inactive: inhibition [2] 3% | inhibition [3] 0% | outcome [5] | outcome [6] | outcome [7] | outcome [8]

CCC(C)NS(=O)(=O)c1ccc2nc(Nc3ccc(C)c(Cl)c3)n(C3CCCCC3)c2c1 (stereo not given)
active: growth inhibition [1] 98% | growth inhibition [4] 99%
inactive: inhibition [2] -8% | inhibition [3] 5% | outcome [5] | outcome [6] | outcome [7] | outcome [8]

CS(=O)(=O)n1c(CN2CCN(c3ncc(C(F)(F)F)cc3Cl)CC2)nc2ccccc21
inactive: inhibition [2] -2% | inhibition [3] -4% | outcome [5] | outcome [6] | outcome [7] | outcome [8]
active: growth inhibition [1] 59% | growth inhibition [4] 83%

CCc1ccc(C2CCN(CCCCNC(=O)c3ccc(-c4ccc(Cl)cc4)cc3)CC2)c(O)c1
active: growth inhibition [1] 99% | growth inhibition [4] 101%
inactive: inhibition [2] 48% | inhibition [3] 2% | outcome [5] | outcome [6] | outcome [7] | outcome [8]
